# According to PubChem BioAssay:
# Where “and” joins values, the source holds several entries; their conditions need not be identical. Identical values can stand only once. Calls of active or inactive are those of the source.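 The calls were made as follows, unless noted: active = thallium flux through the channel raised or lowered by more than 3 SD from vehicle-only wells, actives on both sides; inactive = the rest.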
# Key:
# [1] = blockers of polyQ-driven CASP3 activation – cell-based (AID 1583); details: polyglutamine-induced caspase-3 activation, cell assay; stronger effect = higher value;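 tested at 10 µM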
# [2] = yeast 75Q aggregation reduction – 75Q-TubU reporter (AID 1593); details: Yeast 75Q polyglutamine aggregation reporter
# [3] = blockers of cytochrome c efflux from mitochondria – biochemical, purified mitochondria (AID 1603); details: stronger effect = lower value;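 also: mouse liver mitochondria challenged with calcium chloride; signal normalized to the plate average as 100%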
# [4] = polyglutamine aggregate formation blockers (AID 1604); details: polyglutamine-induced protein aggregation inhibition assay; stronger effect = higher value; tested at 2.5 µM
# [5] = glutamate transport activators, MN-1 cells, MN-1 cell line (AID 1612); details: MN-1 motor neuron cells, stronger effect = higher value;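 also: tested at 1 µM final; 0% = mean of DMSO vehicle wells on each plate; positive means more glutamate uptake than control and negative means less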
# [6] = signal quenchers or enhancers, Cy5 substrate/SSB – biochemical, NIH Clinical Collection, E. coli SSB, artefact control for HCV NS3 helicase inhibitor project (AID 743268; call rule not given here); details: Cy5-oligo bound E. coli SSB, fluorescence interference
# [7] = tested on: Hepatitis C virus NS3 helicase; test: blockers of NS3h binding to DNA – biochemical, fluorescence polarization, NIH Clinical Collection, primary screen (AID 743270; call rule not given here); details: NS3 helicase binding to Cy5-dT15 DNA, stronger effect = higher value, concentration not given here
# [8] = target: Single-stranded DNA-binding protein (Escherichia coli (strain K12)) (UniProt P0AGE0); test: SSB-ssDNA binding inhibitors – biochemical, fluorescence polarization, NIH Clinical Collection, counter-screen for HCV NS3 helicase inhibitor project (AID 743271; in the data active = inhibition above about 28%); details: E. coli SSB-DNA binding, stronger effect = higher value, concentration not given here
# [9] = compounds distorting NS3 helicase fluorescence signal – biochemical, NIH Clinical Collection, artefact control for HCV NS3 helicase inhibitor project (AID 743272; call rule not given here;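 also: HCV NS3 helicase with a Cy5 labelled single stranded DNA probe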); details: fluorescence interference counterscreen, HCV NS3 helicase assay; stronger effect = lower value
# [10] = galactose survival enhancers in mitochondrial complex I cybrids – cell-based, galactose medium, ATP luminescence, primary screen (AID 1645843;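 active = z-score of at least 1.8 in each of two replicates, scored against plate mean and spread of sample wells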;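 also: positive z means more ATP and so rescue of galactose-driven cybrid death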); details: complex I mutant cybrid cells, 72 h, stronger effect = higher value
# [11] = tested on: F380Y/beta4; test: BK channel mutant inhibitors and activators – cell-based, U2OS BacMam, thallium flux, beta subunits, selectivity assay, profiling panel (AID 1259406); details: U2OS BacMam BK variants, at 30 µM;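 also: initial slope of Thallos dye fluorescence rise after thallium is added; log ratio against the mean of 0.3% DMSO vehicle wells on the same plate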
# [12] = target: Calcium-activated potassium channel subunit alpha-1 (Homo sapiens) + Leucine-rich repeat-containing protein 26 (Homo sapiens) (UniProt Q12791+Q2I0M4); test: as above; details: U2OS BacMam BK variants, F380Y/Slo1WT/gamma1, at 30 µM
# [13] = tested on: R275C; test: as above; details: U2OS BacMam BK variants, at 30 µM
# [14] = tested on: R275C/beta1; test: as above; details: U2OS BacMam BK variants, at 30 µM
# [15] = tested on: R275C/beta2Delta; test: as above; details: U2OS BacMam BK variants, at 30 µM
# [16] = tested on: R275C/beta4; test: as above; details: U2OS BacMam BK variants, at 30 µM
# [17] = tested on: R275C/Slo1WT/beta2; test: as above; details: U2OS BacMam BK variants, at 30 µM
# [18] = growth inhibition, single agent or in combination, cell-based, chromothripsis tumors, cisplatin or BGB combos (AID 1671449; in the data active = inhibition above about 80%;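 also: cells exposed for 96 hours; 0% = vehicle DMSO and 100% = killing by high DMSO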); details: LFS_MB_P medulloblastoma cells
# [19] = growth inhibition, single agent and combos, cell-based, chromothripsis tumors, cisplatin or BGB combos (AID 1671450; in the data active = inhibition above about 80%;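 also: cells exposed to compound for four days; 0% = vehicle DMSO and 100% = cell killing by high DMSO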); details: HDN33 neuroblastoma cells, stronger effect = higher value
# [20] = growth inhibition, single agents and combos, HTB85, cell-based, BGB or cisplatin IC20 combos, synergistic combos for chromothripsis tumors (AID 1671453; in the data active = inhibition above about 80%;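 also: cells exposed for 96 hours before readout; 0% = vehicle DMSO and 100% = high DMSO killing control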); details: HTB85 osteosarcoma cells, drug combinations, stronger effect = higher value
# [21] = at 0.5 µM, stronger effect = higher value
# [22] = measured here: combination with BGB IC20, at 0.005 µM
# [23] = measured here: combination with BGB IC40, at 0.005 µM
# [24] = measured here: combination with BGB IC40, at 0.05 µM
# [25] = measured here: combination with cisplatin, at 0.5 µM, stronger effect = higher value
# [26] = measured here: combination with cisplatin, at 5 µM, stronger effect = higher value
# [27] = measured here: with BGB IC20 combination, at 0.5 µM
# [28] = measured here: with cisplatin IC20 combination, at 0.5 µM
# [29] = measured here: with BGB IC20, at 0.5 µM
# [30] = measured here: with BGB IC20, at 5 µM
# [31] = measured here: with cisplatin IC20, at 0.5 µM
# [32] = measured here: with cisplatin IC20, at 5 µM
# Chain of Calcium-activated potassium channel subunit alpha-1 (Homo sapiens) + Leucine-rich repeat-containing protein 26 (Homo sapiens) (Q2I0M4 whole entry, looked up, one chain of several): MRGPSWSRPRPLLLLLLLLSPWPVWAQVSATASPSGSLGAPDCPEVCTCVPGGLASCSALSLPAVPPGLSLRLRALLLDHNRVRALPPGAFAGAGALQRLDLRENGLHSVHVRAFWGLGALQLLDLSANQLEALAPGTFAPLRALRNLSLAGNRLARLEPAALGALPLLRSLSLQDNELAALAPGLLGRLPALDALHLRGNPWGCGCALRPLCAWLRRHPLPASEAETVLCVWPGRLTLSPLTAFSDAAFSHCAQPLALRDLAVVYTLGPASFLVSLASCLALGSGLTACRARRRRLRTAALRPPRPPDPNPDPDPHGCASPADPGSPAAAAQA
structure (smiles),measurement,setting,value
O=c1[nH]cnc2[nH]ncc12,inhibition,[1],14.4%
same,score,[2],1.09
same,cytochrome c release ratio,[3],0.77
same,inhibition of aggregation,[4],60.9%
same,glutamate uptake change,[5],-7.44%
same,fluorescence ratio,[6],1.02 (inactive)
same,inhibition,[7],-5% (inactive)
same,inhibition,[8],-3.53% (inactive)
same,fluorescence ratio,[9],0.99 (inactive)
same,z-score,[10],0.315 (inactive) and -0.255 (inactive)
same,log fold change Tl+ flux,[11],0.00785 (inactive)
same,log fold change Tl+ flux,[12],0.0214 (inactive)
same,log fold change Tl+ flux,[13],0.00104 (inactive)
same,log fold change Tl+ flux,[14],0.0222 (inactive)
same,log fold change Tl+ flux,[15],0.0262 (inactive)
same,log fold change Tl+ flux,[16],0.0379 (inactive)
same,log fold change Tl+ flux,[17],0.0394 (inactive)
CCc1cc(C(N)=S)ccn1,inhibition,[1],13.5%
same,score,[2],1.02
same,cytochrome c release ratio,[3],1.06
same,inhibition of aggregation,[4],78.8%
same,glutamate uptake change,[5],15.8%
same,fluorescence ratio,[6],1.03 (inactive)
same,inhibition,[7],-4.09% (inactive)
same,inhibition,[8],-4.29% (inactive)
same,fluorescence ratio,[9],1.01 (inactive)
same,z-score,[10],0.725 (inactive)
same,log fold change Tl+ flux,[11],0.0197 (inactive)
same,log fold change Tl+ flux,[12],0.00124 (inactive)
same,log fold change Tl+ flux,[13],0.0202 (inactive)
same,log fold change Tl+ flux,[14],-0.00453 (inactive)
same,log fold change Tl+ flux,[15],-0.00222 (inactive)
same,log fold change Tl+ flux,[16],0.0412 (inactive)
same,log fold change Tl+ flux,[17],0.00968 (inactive)
N[C@@H](Cc1cc(I)c(Oc2cc(I)c(O)c(I)c2)c(I)c1)C(=O)O,fluorescence ratio,[6],0.87 (inactive)
same,inhibition,[7],0.45% (inactive)
same,inhibition,[8],0.29% (inactive)
same,fluorescence ratio,[9],0.88 (inactive)
same,z-score,[10],-1.38 (inactive) and -0.805 (inactive)
same,log fold change Tl+ flux,[11],0.107 (active)
same,log fold change Tl+ flux,[12],0.0246 (inactive)
same,log fold change Tl+ flux,[13],0.00175 (inactive)
same,log fold change Tl+ flux,[14],0.0456 (inactive)
same,log fold change Tl+ flux,[15],0.134 (active)
same,log fold change Tl+ flux,[16],0.234 (active)
same,log fold change Tl+ flux,[17],0.0236 (inactive)
COc1c(N2CCNC(C)C2)c(F)cc2c(=O)c(C(=O)O)cn(C3CC3)c12 (centres undefined),fluorescence ratio,[6],1.05 (inactive)
same,inhibition,[7],-8.64% (inactive)
same,inhibition,[8],-6.58% (inactive)
same,fluorescence ratio,[9],1.01 (inactive)
same,z-score,[10],0.695 (inactive) and -0.01 (inactive)
same,inhibition,[18]; [21],-20.5% (inactive) and -4.2% (inactive)
same,inhibition,[18]; [22],17.2% and 22.3%
same,inhibition,[18]; [23],3.24% and -1.74%
same,inhibition,[18]; [24],-33% and 5.75%
same,inhibition,[18]; [25],-33.3% and -6.41%
same,inhibition,[18]; [26],-5.09% and 4.8%
same,inhibition,"[19]; BGB combo, at 5 µM",-39.9% and 9.99%
same,inhibition,[19]; at 0.5 µM,-22% (inactive) and 8.9% (inactive)
same,inhibition,"[19]; cisplatin combo, at 5 µM",-25.7% and 17.8%
same,inhibition,[19]; [27],-19.2% and 9.8%
same,inhibition,[19]; [28],-37.3% and 8.47%
same,inhibition,"[19]; single agent, at 5 µM",-2.12% and 5.9%
same,inhibition,[20]; at 0.5 µM,-28.9% (inactive) and -4.45% (inactive)
same,inhibition,[20]; [29],-22.5% and -1.96%
same,inhibition,[20]; [30],-17.3% and -16.7%
same,inhibition,[20]; [31],-35.1% and -12%
same,inhibition,[20]; [32],-18.3% and -5.81%
same,inhibition,"[20]; single agent, at 5 µM",17.7% and -9.93%
same,log fold change Tl+ flux,[11],-0.0127 (inactive)
same,log fold change Tl+ flux,[12],0.0449 (inactive)
same,log fold change Tl+ flux,[13],-0.0278 (inactive)
same,log fold change Tl+ flux,[14],0.0168 (inactive)
same,log fold change Tl+ flux,[15],0.00178 (inactive)
same,log fold change Tl+ flux,[16],-0.00176 (inactive)
same,log fold change Tl+ flux,[17],0.05 (inactive)
CN=C(NC#N)NCCSCc1nc[nH]c1C,inhibition,[1],15.1%
same,score,[2],1.08
same,cytochrome c release ratio,[3],1.04
same,inhibition of aggregation,[4],58.9%
same,glutamate uptake change,[5],-5.55%
same,fluorescence ratio,[6],0.98 (inactive)
same,inhibition,[7],-3.18% (inactive)
same,inhibition,[8],-2% (inactive)
same,fluorescence ratio,[9],0.94 (inactive)
same,log fold change Tl+ flux,[11],0.031 (inactive)
same,log fold change Tl+ flux,[12],0.0464 (inactive)
same,log fold change Tl+ flux,[13],0.00692 (inactive)
same,log fold change Tl+ flux,[14],-0.0361 (inactive)
same,log fold change Tl+ flux,[15],0.00462 (inactive)
same,log fold change Tl+ flux,[16],0.0223 (inactive)
same,log fold change Tl+ flux,[17],0.0339 (inactive)
CCCCNc1cc(C(=O)O)cc(S(N)(=O)=O)c1Oc1ccccc1,inhibition,[1],4.16%
same,score,[2],1.19
same,cytochrome c release ratio,[3],1.53
same,inhibition of aggregation,[4],71.8%
same,glutamate uptake change,[5],-4.68%
same,fluorescence ratio,[6],1.02 (inactive)
same,inhibition,[7],-5.91% (inactive)
same,inhibition,[8],-2.76% (inactive)
same,fluorescence ratio,[9],0.97 (inactive)
same,z-score,[10],0.145 (inactive) and 0.39 (inactive) and 0.32 (inactive)
same,log fold change Tl+ flux,[11],-0.00421 (inactive)
same,log fold change Tl+ flux,[12],-0.0253 (inactive)
same,log fold change Tl+ flux,[13],-0.00799 (inactive)
same,log fold change Tl+ flux,[14],0.0319 (inactive)
same,log fold change Tl+ flux,[15],-0.0196 (inactive)
same,log fold change Tl+ flux,[16],0.0225 (inactive)
same,log fold change Tl+ flux,[17],0.0333 (inactive)
CC1=NS(=O)(=O)c2cc(Cl)ccc2N1,fluorescence ratio,[6],1 (inactive)
same,inhibition,[7],5.94% (inactive)
same,inhibition,[8],4.52% (inactive)
same,fluorescence ratio,[9],0.99 (inactive)
same,log fold change Tl+ flux,[11],-0.0353 (inactive)
same,log fold change Tl+ flux,[12],-0.0135 (inactive)
same,log fold change Tl+ flux,[13],-0.00922 (inactive)
same,log fold change Tl+ flux,[14],0.0109 (inactive)
same,log fold change Tl+ flux,[15],0.00734 (inactive)
same,log fold change Tl+ flux,[16],0.0187 (inactive)
same,log fold change Tl+ flux,[17],0.0541 (inactive)
CC(C)Cc1ccc(C(C)C(=O)O)cc1 (centres undefined),inhibition,[1],-4.83%
same,score,[2],0.01
same,cytochrome c release ratio,[3],0.94
same,inhibition of aggregation,[4],47.1%
same,glutamate uptake change,[5],16.3%
same,z-score,[10],0.975 (inactive) and -0.01 (inactive) and 0.46 (inactive)
same,log fold change Tl+ flux,[11],0.0254 (inactive)
same,log fold change Tl+ flux,[12],-0.0267 (inactive)
same,log fold change Tl+ flux,[13],0.00709 (inactive)
same,log fold change Tl+ flux,[14],-0.00083 (inactive)
same,log fold change Tl+ flux,[15],-0.00841 (inactive)
same,log fold change Tl+ flux,[16],-0.0471 (inactive)
same,log fold change Tl+ flux,[17],0.0328 (inactive)
COc1ccccc1OCCNCC(O)COc1cccc2[nH]c3ccccc3c12 (centres undefined),fluorescence ratio,[6],0.92 (inactive)
same,inhibition,[7],1.19% (inactive)
same,inhibition,[8],6.83% (inactive)
same,fluorescence ratio,[9],0.94 (inactive)
same,log fold change Tl+ flux,[11],0.358 (active)
same,log fold change Tl+ flux,[12],0.204 (active)
same,log fold change Tl+ flux,[13],-0.174 (active)
same,log fold change Tl+ flux,[14],0.386 (active)
same,log fold change Tl+ flux,[15],0.0657 (inactive)
same,log fold change Tl+ flux,[16],0.216 (active)
same,log fold change Tl+ flux,[17],0.0443 (inactive)
CC(=O)OCC(CCn1cnc2cnc(N)nc21)COC(C)=O,fluorescence ratio,[6],1.06 (inactive)
same,inhibition,[7],-1.98% (inactive)
same,inhibition,[8],-4.72% (inactive)
same,fluorescence ratio,[9],0.99 (inactive)
same,z-score,[10],0.72 (inactive) and 0.425 (inactive) and 0.32 (inactive)
same,inhibition,[18]; [21],-15.4% (inactive)
same,inhibition,[18]; [22],-4.33%
same,inhibition,[18]; [23],-16.3%
same,inhibition,[18]; [24],-21.9%
same,inhibition,[18]; [25],-33%
same,inhibition,[18]; [26],-20.4%
same,inhibition,"[19]; BGB combo, at 5 µM",-6.25%
same,inhibition,[19]; at 0.5 µM,-3.67% (inactive)
same,inhibition,"[19]; cisplatin combo, at 5 µM",8.87%
same,inhibition,[19]; [27],-10.2%
same,inhibition,[19]; [28],4.72%
same,inhibition,"[19]; single agent, at 5 µM",-14.6%
same,inhibition,[20]; at 0.5 µM,-2.55% (inactive)
same,inhibition,[20]; [29],-18%
same,inhibition,[20]; [30],-24.7%
same,inhibition,[20]; [31],0.506%
same,inhibition,[20]; [32],-48.5%
same,inhibition,"[20]; single agent, at 5 µM",-10%
same,log fold change Tl+ flux,[11],0.0232 (inactive)
same,log fold change Tl+ flux,[12],0.0418 (inactive)
same,log fold change Tl+ flux,[13],-0.0357 (inactive)
same,log fold change Tl+ flux,[14],0.0343 (inactive)
same,log fold change Tl+ flux,[15],-0.0321 (inactive)
same,log fold change Tl+ flux,[16],0.0276 (inactive)
same,log fold change Tl+ flux,[17],0.0386 (inactive)
